Source: PubChem BioAssay (NCATS)
Records with an inconclusive call do not appear. Activity calls are given as the source filed them. The call rests on the fitted dose curve; in most records, active means well fitted curve in the direction sought with a large enough effect; inconclusive means small, poorly fitted or top-dose-only effect, or another doubt; inactive means no such curve, though single readings can be large; an effect the other way counts as inactive or inconclusive.

Columns and labels:
KB-3-1 = assay: Cytotoxic Profiling of Annotated Libraries Using Quantitative High-Throughput Screening (AID 1296008); settings: Five cell lines viability, CellTiter-Glo ATP luminescence, 48-72 h; max response: stronger effect = lower value; further: nearly all actives have a fitted effect of over 60% in size; on max response: on the % scale 0 is the no-effect control and ±100 the full control effect
In short: (§1)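 Compounds were pin-transferred onto cells and incubated 48 or 72 hr at 37 degree Celsius, 95% humidity. CellTiter-Glo was added, plates sat 10 min at room temperature, then ATP-coupled luminescence was imaged as the viability read-out.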

NIH3T3 [1] = assay: as above; settings: Five cell lines viability, CellTiter-Glo ATP luminescence, 48-72 h; max response: stronger effect = lower value
In short: as §1

CRL-7250 = normal cell line; assay: qHTS assay to identify novel small-molecules to repurpose for Merkel cell carcinoma treatment (AID 1296009); settings: MCC and control cell lines, CellTiter-Glo viability, 72 h; at 44.8 µM (top of the series) unless noted; further: nearly all actives have a fitted effect of over 60% in size
In short: (§2)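 Viability readout: ATP luminescence (CellTiter-Glo) after 72 hr drug exposure at 37 degree celsius. Dose-response format was 8 points for NPC and 11 points for MIPE; data normalized to in-plate controls.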

HACAT = assay: as above; settings: MCC and control cell lines, CellTiter-Glo viability, 72 h; at 44.8 µM (top of the series) unless noted
In short: as §2

NIH3T3 [2] = assay: as above; settings: MCC and control cell lines, CellTiter-Glo viability, 72 h; at 44.8 µM (top of the series) unless noted
In short: as §2

C33A = assay: Primary qHTS to identify gynecologic anti-cancer compounds using libraries of approved drugs and bioactive compounds (AID 1345084); settings: Gynecologic cancer cell panel viability, ATPlite luminescence, 48 h; series mostly up to 57.5 µM; further: on the % scale 0 is the no-effect control and ±100 the full control effect; nearly all actives have a fitted effect of over 55% in size
In short: (§3)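 Cells, 1,000 per well, plated 16 h, then exposed 48 h at 37 C to compounds. Viability by ATPlite luminescence after 15 min at room temperature.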

CASKI = assay: as above; settings: Gynecologic cancer cell panel viability, ATPlite luminescence, 48 h; series mostly up to 57.5 µM
In short: as §3

Es-2 = assay: as above; settings: Gynecologic cancer cell panel viability, ATPlite luminescence, 48 h; series mostly up to 57.5 µM
In short: as §3

HeLa = assay: as above; settings: Gynecologic cancer cell panel viability, ATPlite luminescence, 48 h; series mostly up to 57.5 µM
In short: as §3

Hek293T [3] = assay: as above; settings: Gynecologic cancer cell panel viability, ATPlite luminescence, 48 h, control line for the selectivity index; series mostly up to 57.5 µM
In short: as §3

JEG-3 = assay: as above; settings: Gynecologic cancer cell panel viability, ATPlite luminescence, 48 h; series mostly up to 57.5 µM
In short: as §3

OV90 = assay: as above; settings: Gynecologic cancer cell panel viability, ATPlite luminescence, 48 h; series mostly up to 57.5 µM
In short: as §3

HEK293T [4] = assay: qHTS assay to identify novel small-molecules to repurpose for Merkel cell carcinoma treatment (AID 1296009); settings: MCC and control cell lines, CellTiter-Glo viability, 72 h; at 44.8 µM (top of the series) unless noted; further: nearly all actives have a fitted effect of over 60% in size
In short: as §2

CAOV3 = assay: Primary qHTS to identify gynecologic anti-cancer compounds using libraries of approved drugs and bioactive compounds (AID 1345084); settings: Gynecologic cancer cell panel viability, ATPlite luminescence, 48 h; series mostly up to 57.5 µM; further: on the % scale 0 is the no-effect control and ±100 the full control effect; nearly all actives have a fitted effect of over 55% in size
In short: as §3

C[C@@]1(C(=O)O)CC[C@]2(C)CC[C@]3(C)C4=CC(=O)c5cc(O)c(O)cc5[C@]4(C)CC[C@@]3(C)[C@@H]2C1
inactive: outcome (KB-3-1) | outcome (NIH3T3 [1]) | outcome (CRL-7250) inactive [at 17.4 µM] | outcome (HACAT) inactive [at 17.4 µM] | outcome (NIH3T3 [2]) inactive [at 17.4 µM] | Potency (C33A) | Potency (CASKI) | Potency (Es-2) | Potency (HeLa) | Potency (Hek293T [3]) | Potency (JEG-3) | Potency (OV90)

COC(=O)[C@@]12C(=O)C(C)C(=O)[C@]1(C)C(C)=C[C@H]1[C@]3(C=O)CC[C@H](OC(C)=O)C(C)(C)[C@H]3CC[C@@]12C (stereo partly drawn)
inactive: max response (KB-3-1) 6.62% | max response (NIH3T3 [1]) 3.28% | outcome (CRL-7250) inactive [at 17.4 µM] | outcome (HACAT) inactive [at 17.4 µM] | outcome (HEK293T [4]) inactive [at 17.4 µM] | Potency (C33A) | Potency (CASKI) | Potency (Es-2) | Potency (HeLa) | Potency (Hek293T [3]) | Potency (JEG-3) | Potency (OV90)

OCCCCC#Cc1cncc(OC[C@@H]2CCN2)c1
inactive: max response (KB-3-1) -3.78% | outcome (NIH3T3 [1]) | outcome (CRL-7250) | outcome (HACAT) | outcome (NIH3T3 [2]) | Potency (C33A) | Potency (CAOV3) | Potency (CASKI) | Potency (Es-2) | Potency (HeLa) | Potency (Hek293T [3]) | Potency (JEG-3) | Potency (OV90)

COC1CC(=O)C23C(=O)NC(CC(C)C)C2C(C)=C(C)C(OO)C3/C=C(\C)CCC(O)C1O (stereo not drawn)
inactive: outcome (KB-3-1) | outcome (NIH3T3 [1]) | outcome (CRL-7250) inactive [at 17.4 µM] | outcome (HACAT) inactive [at 17.4 µM] | outcome (NIH3T3 [2]) inactive [at 17.4 µM] | Potency (C33A) | Potency (CAOV3) | Potency (CASKI) | Potency (Es-2) | Potency (HeLa) | Potency (Hek293T [3]) | Potency (JEG-3) | Potency (OV90)

C[C@H](NC(=O)Cc1cc(F)cc(F)c1)C(=O)N[C@@H]1N=C(c2ccccc2)c2ccccc2N(C)C1=O
inactive: max response (KB-3-1) 4.54% | max response (NIH3T3 [1]) -0.0571% | outcome (CRL-7250) | outcome (HACAT) | Potency (C33A) | Potency (CASKI) | Potency (Es-2) | Potency (HeLa) | Potency (Hek293T [3]) | Potency (JEG-3) | Potency (OV90)

C[C@@]12C[C@@H](c3ccoc3)OC(=O)C1CC[C@]1(C)[C@H]2[C@H]2C=C[C@]1(O)C(=O)O2 (stereo partly drawn)
inactive: max response (KB-3-1) 3.68% | outcome (NIH3T3 [1]) | outcome (CRL-7250) | outcome (HEK293T [4]) | Potency (C33A) | Potency (CAOV3) | Potency (CASKI) | Potency (Es-2) | Potency (HeLa) | Potency (Hek293T [3]) | Potency (JEG-3) | Potency (OV90)

Cn1ncnc1COc1nn2c(-c3c(F)cccc3F)nnc2cc1C1CCC1
inactive: outcome (KB-3-1) | max response (NIH3T3 [1]) 2.04% | outcome (CRL-7250) | outcome (HACAT) | outcome (HEK293T [4]) | Potency (C33A) | Potency (CASKI) | Potency (Es-2) | Potency (HeLa) | Potency (Hek293T [3]) | Potency (JEG-3) | Potency (OV90)

C/C=C(\C)C(=O)OC1CC2C(CC=C3CC(OC4CC(OC)C(OC5CC(OC)C(OC6OC(C)C(OC7OC(CO)C(O)C(O)C7O)C(OC)C6O)C(C)O5)C(C)O4)CCC32C)C2(O)CCC(C(C)=O)C12C (stereo not drawn)
inactive: outcome (KB-3-1) | max response (NIH3T3 [1]) -0.91% | outcome (CRL-7250) inactive [at 9.27 µM] | outcome (HACAT) inactive [at 9.27 µM] | activity change, negative = cytotoxicity (C33A) 3.18% [at 11.6 µM] | activity change, negative = cytotoxicity (CASKI) 19.1% [at 11.6 µM] | activity change, negative = cytotoxicity (Es-2) 3.55% [at 11.6 µM] | activity change, negative = cytotoxicity (HeLa) -1.26% [at 11.6 µM] | activity change, negative = cytotoxicity (Hek293T [3]) 2.23% [at 11.6 µM] | activity change, negative = cytotoxicity (JEG-3) 1.45% [at 11.6 µM] | activity change, negative = cytotoxicity (OV90) 8.31% [at 11.6 µM]

COC(=O)C1(C)CCC(O)C2(C)c3cc(O)c(C(C)C)cc3C(O)C(OC(C)=O)C12 (stereo not drawn)
inactive: outcome (KB-3-1) | max response (NIH3T3 [1]) 3.45% | outcome (CRL-7250) inactive [at 17.4 µM] | outcome (HACAT) inactive [at 17.4 µM] | Potency (C33A) | Potency (CAOV3) | Potency (CASKI) | Potency (Es-2) | Potency (HeLa) | Potency (Hek293T [3]) | Potency (JEG-3) | Potency (OV90)

Cc1cccc(NC(=O)N[C@@H]2N=C(c3ccccc3)c3ccccc3N(C)C2=O)c1
inactive: max response (KB-3-1) 9% | outcome (NIH3T3 [1]) | outcome (CRL-7250) | outcome (HACAT) | outcome (NIH3T3 [2]) | Potency (C33A) | Potency (CAOV3) | Potency (CASKI) | Potency (Es-2) | Potency (HeLa) | Potency (Hek293T [3]) | Potency (JEG-3) | Potency (OV90)

CCN1C[C@]2(COC)[C@H](O)C[C@H](OC)[C@]34[C@@H]5C[C@]6(O)[C@H](OC(=O)c7ccccc7)[C@@H]5[C@@](O)([C@H]([C@H](OC)[C@H]23)[C@@H]14)[C@@H](O)[C@@H]6OC
inactive: max response (KB-3-1) 2.1% | outcome (NIH3T3 [1]) | outcome (CRL-7250) | outcome (HEK293T [4]) | Potency (C33A) | Potency (CASKI) | Potency (Es-2) | Potency (HeLa) | Potency (Hek293T [3]) | Potency (JEG-3) | Potency (OV90)

C=C1[C@@H]2CC[C@@]3(C)[C@H](c4ccoc4)OC(=O)C[C@]13O[C@H]1CC(=O)C(C)(C)[C@H](C(OC(C)=O)C(=O)OC)[C@]12C (stereo partly drawn)
inactive: max response (KB-3-1) -6.59% | max response (NIH3T3 [1]) -2.92% | outcome (CRL-7250) inactive [at 17.4 µM] | outcome (HACAT) inactive [at 17.4 µM] | Potency (C33A) | Potency (CASKI) | Potency (Es-2) | Potency (HeLa) | Potency (Hek293T [3]) | Potency (JEG-3) | Potency (OV90)

Clc1ccc(OCC2=NCCN2)cc1Cl
inactive: max response (KB-3-1) 6.44% | outcome (NIH3T3 [1]) | outcome (CRL-7250) | outcome (HACAT) | outcome (HEK293T [4]) | Potency (C33A) | Potency (CAOV3) | Potency (CASKI) | Potency (Es-2) | Potency (HeLa) | Potency (Hek293T [3]) | Potency (JEG-3) | Potency (OV90)

COc1cc(C)[nH]c(=O)c1CNC(=O)c1c(C)n([C@H](C)C2CCOCC2)c2ccccc12
inactive: outcome (KB-3-1) | outcome (NIH3T3 [1]) | outcome (CRL-7250) | outcome (HEK293T [4]) | outcome (NIH3T3 [2]) | Potency (C33A) | Potency (CASKI) | Potency (Es-2) | Potency (HeLa) | Potency (Hek293T [3]) | Potency (JEG-3) | Potency (OV90)
